Measured values from PubChem BioAssay (Tox21).
Several values for one entry are separate records, joined by “and”; a condition that tells them apart may be missing. Equal entries are not always repeated. Results filed as inconclusive are left out. Where a structure was tested more than once in an assay, its records may differ in their call. Activity calls are given as the source filed them. Calls follow the shape of the dose curve; as a rule, active = well fitted curve in the direction sought with a large enough effect in the repeat runs; inconclusive = weak or mixed curves; inactive = no such curve, though single readings can be large; an effect the other way counts as inactive or inconclusive.

Legend:
[1] = Caspase-3/7 induction in HepG2 cells by small molecules, qHTS assay (AID 1346978); also: nearly all actives have a fitted effect of over 15% in size
Procedure, shortened: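 Wild-type HepG2 cells, 2,000/well, settled 5 hr at 37 C and 5% CO2, then compound-treated for 17 hr; caspase-3/7 activity read by luminescent Caspase-Glo 3/7 after 30 min at room temperature.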

[2] = Caspase-3/7 induction in CHO-K1 cells by small molecules, qHTS cell viability counter screen (AID 1346979); also: nearly all actives have a fitted effect of over 35% in size; also: potency is read from the fitted curve at half-maximal effect
Procedure, shortened: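 Viability readout by fluorescence (CellTiter-Fluor) on wild-type CHO-K1 cells exposed for 16hr at 37C and 5% CO2 to compounds delivered in DMSO; reagent incubated 1hr before reading.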

[3] = Caspase-3/7 induction in CHO-K1 cells by small molecules, qHTS assay (AID 1346980); also: nearly all actives have a fitted effect of over 15% in size
Procedure, shortened: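 Wild-type CHO-K1 cells exposed to compounds for 17hr at 37 C, 5% CO2. Caspase-3/7 activity then measured by Caspase-Glo 3/7 luminescence after 30min at room temperature.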

[4] = Caspase-3/7 induction in HepG2 cells by small molecules, qHTS cell viability counter screen (AID 1346981); also: nearly all actives have a fitted effect of over 30% in size; also: potency is read from the fitted curve at half-maximal effect; as to activity change, negative = cytotoxicity: series mostly up to about 92 µM
Procedure, shortened: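 In this quantitative HTS counter screen, compounds delivered in DMSO were left on unmodified HepG2 cells for 16 hr at 37 C. Viability was then determined fluorometrically with CellTiter-Fluor, in parallel with caspase-3/7 induction in the same wells.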

[5] = molecular target: Nuclear receptor subfamily 1 group I member 2 (Homo sapiens) (UniProt O75469); assay: Human pregnane X receptor (PXR) small molecule agonists, qHTS assay (AID 1346982); also: nearly all actives have a fitted effect of over 35% in size; also: potency is read from the fitted curve at half-maximal effect
Procedure, shortened: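 Reporter HepG2 cells expressing PXR-Luc are cultured in charcoal-stripped FBS (5%), treated with compounds for 24 hr at 37 C, and assayed by ONE-Glo luminescence after 30 min at room temperature.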

[6] = molecular target: Nuclear receptor subfamily 1 group I member 2 (Rattus norvegicus) (UniProt Q9R1A7); assay: Rat pregnane X receptor (rPXR) activation by small molecules, qHTS assay (AID 1346983); conditions: rPXR luciferase reporter cells, One-Glo luminescence, 24 h; stronger effect = higher value; also: nearly all actives have a fitted effect of over 20% in size
Procedure, shortened: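 Cell-based rPXR activation assay: rPXR cells, 2,000 per well, rested 5hr at 37 C, then exposed to compounds in DMSO for 24 hr at 37 C. Luciferase activity read by One-Glo luminescence after 30 min at room temperature.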

[7] = molecular target: Nuclear receptor subfamily 1 group I member 2 (Homo sapiens) (UniProt O75469); assay: CYP3A4 induction through human pregnane X receptor (PXR) by small molecules, qHTS assay (AID 1346984); also: nearly all actives have a fitted effect of over 40% in size; also: potency is read from the fitted curve at half-maximal effect
Procedure, shortened: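 Induction measured in HepG2-based DPX-2 cells co-expressing human PXR and a CYP3A4 promoter-driven luciferase. After a 24-hour compound exposure, cells received CYP3A4 luciferin substrate at 3uM final for 3 hours, and light output was then recorded.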

[8] = molecular target: Nuclear receptor subfamily 1 group I member 2 (Homo sapiens) (UniProt O75469); assay: Human pregnane X receptor (PXR) activation by small molecules, qHTS assay (AID 1346985); also: nearly all actives have a fitted effect of over 40% in size; also: potency is read from the fitted curve at half-maximal effect
Procedure, shortened: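 DPX-2 cells (HepG2 co-transfected with a PXR response element and a CYP3A4-promoter luciferase construct) were seeded at 2,000 per well, rested 5 hr at 37C, then exposed to DMSO-dissolved compounds for 24 hr. Activation was read as luciferase luminescence.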

[9] = molecular target: Cytochrome P450 2D6 (Homo sapiens) (UniProt P10635); assay: Cytochrome P450 Family 2 Subfamily D Member 6 (CYP2D6) small molecule antagonists: luciferase reporter qHTS assay (AID 1671196); also: nearly all actives have a fitted effect of over 50% in size; also: potency is read from the fitted curve at half-maximal effect; as to activity change, negative = inhibition: series mostly up to about 120 µM
Procedure, shortened: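 Test chemicals meet CYP2D6 plus proluciferin substrate (10 min, RT); NADPH regenerating solution then drives turnover for 1 h. Detection reagent halts the reaction; luminescence measured after 20 min.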

[10] = molecular target: Cytochrome P450 2C19 (Homo sapiens) (UniProt P33261); assay: Cytochrome P450 Family 2 Subfamily C Member 19 (CYP2C19) small molecule antagonists: luciferase reporter qHTS assay (AID 1671197); also: nearly all actives have a fitted effect of over 65% in size; also: potency is read from the fitted curve at half-maximal effect; as to activity change, negative = inhibition: series mostly up to about 120 µM
Procedure, shortened: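 Enzyme-substrate mix with proluciferin substrate (P450-Glo CYP2C19 system) preincubated with compounds 10 min at room temperature; NADPH regeneration solution added, 37C for 1 h; detection reagent stops reaction, luminescence read after 20 min. Ketoconazole positive control.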

[11] = molecular target: Cytochrome P450 2C9 (Homo sapiens) (UniProt P11712); assay: Cytochrome P450 Family 2 Subfamily C Member 9 (CYP2C9) small molecule antagonists: luciferase reporter qHTS assay (AID 1671198); also: nearly all actives have a fitted effect of over 50% in size; also: potency is read from the fitted curve at half-maximal effect; as to activity change, negative = inhibition: series mostly up to about 120 µM
Procedure, shortened: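 P450-Glo proluciferin substrate with CYP2C9 enzyme; 10 min RT preincubation, then NADPH regeneration 1 h at 37C; luciferin detection reagent 20 min RT, luminescence in relative luminescence units.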

[12] = molecular target: Cytochrome P450 1A2 (Homo sapiens) (UniProt P05177); assay: Cytochrome P450 Family 1 Subfamily A Member 2 (CYP1A2) small molecule antagonists: luciferase reporter qHTS assay (AID 1671199); also: nearly all actives have a fitted effect of over 50% in size; also: potency is read from the fitted curve at half-maximal effect; as to activity change, negative = inhibition: series mostly up to about 120 µM
Procedure, shortened: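 Steps: enzyme-substrate mix dispensed; test compounds and furafylline control pinned in; 10 min room temperature; NADPH regeneration solution added, 1 h; reaction stopped with luciferin detection reagent; luminescence read after 20 min.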

[13] = molecular target: Voltage-gated inwardly rectifying potassium channel KCNH2 (Homo sapiens) (UniProt Q12809); assay: Human Ether-a-go-go-Related Gene (hERG) channel small molecule antagonists: fluorescence cell-based qHTS assay (AID 1671200); also: nearly all actives have a fitted effect of over 50% in size; also: potency is read from the fitted curve at half-maximal effect;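 as to activity change, negative = inhibition: hERG-expressing U2OS cells given a thallium stimulus after FluxOR II dye loading; series mostly up to about 77 µM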
Procedure, shortened: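 Thallium served as the potassium surrogate; its influx into dye-loaded U2OS cells carrying the channel was measured by fluorescence over 2 min.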

[14] = molecular target: Cytochrome P450 3A4 (Homo sapiens) (UniProt P08684); assay: Cytochrome P450 Family 3 Subfamily A Member 4 (CYP3A4) small molecule antagonists: luciferase reporter qHTS assay (AID 1671201)
Procedure, shortened: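 Relative luminescence units after 20 min with luciferin detection reagent served as read-out. Beforehand, CYP3A4 turned over a proluciferin substrate for 1 h at room temperature with NADPH regeneration, following 10 min compound preincubation.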
% is scaled to controls: 0 for no effect and ±100 for the full control effect.

Nuclear receptor subfamily 1 group I member 2 (Homo sapiens), sequence (O75469 whole entry, looked up): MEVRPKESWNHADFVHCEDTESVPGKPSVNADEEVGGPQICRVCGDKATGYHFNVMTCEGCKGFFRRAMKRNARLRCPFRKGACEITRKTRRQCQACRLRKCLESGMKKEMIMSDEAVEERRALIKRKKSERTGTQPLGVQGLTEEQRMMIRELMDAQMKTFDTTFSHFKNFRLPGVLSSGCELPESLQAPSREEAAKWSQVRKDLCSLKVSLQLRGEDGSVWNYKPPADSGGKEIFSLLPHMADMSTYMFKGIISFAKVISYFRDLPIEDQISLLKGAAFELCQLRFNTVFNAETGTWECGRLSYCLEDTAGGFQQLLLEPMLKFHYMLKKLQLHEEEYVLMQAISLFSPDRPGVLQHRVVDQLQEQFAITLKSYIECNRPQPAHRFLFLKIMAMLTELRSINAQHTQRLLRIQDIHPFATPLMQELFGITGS
Cytochrome P450 3A4 (Homo sapiens), sequence (P08684 whole entry, looked up): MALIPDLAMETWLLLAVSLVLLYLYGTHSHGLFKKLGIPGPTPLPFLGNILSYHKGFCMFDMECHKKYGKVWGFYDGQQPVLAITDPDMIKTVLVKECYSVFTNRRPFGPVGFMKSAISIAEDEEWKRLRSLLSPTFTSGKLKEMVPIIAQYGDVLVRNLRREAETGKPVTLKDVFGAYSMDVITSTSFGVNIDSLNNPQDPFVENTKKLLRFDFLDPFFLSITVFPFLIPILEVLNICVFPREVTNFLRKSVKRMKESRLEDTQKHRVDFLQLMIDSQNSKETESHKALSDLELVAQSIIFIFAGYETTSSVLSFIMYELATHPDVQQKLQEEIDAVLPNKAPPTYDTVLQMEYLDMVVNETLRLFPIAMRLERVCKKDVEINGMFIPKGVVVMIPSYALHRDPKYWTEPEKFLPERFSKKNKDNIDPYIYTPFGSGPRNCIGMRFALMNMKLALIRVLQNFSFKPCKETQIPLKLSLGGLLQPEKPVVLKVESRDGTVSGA
Voltage-gated inwardly rectifying potassium channel KCNH2 (Homo sapiens), sequence (Q12809 whole entry, looked up): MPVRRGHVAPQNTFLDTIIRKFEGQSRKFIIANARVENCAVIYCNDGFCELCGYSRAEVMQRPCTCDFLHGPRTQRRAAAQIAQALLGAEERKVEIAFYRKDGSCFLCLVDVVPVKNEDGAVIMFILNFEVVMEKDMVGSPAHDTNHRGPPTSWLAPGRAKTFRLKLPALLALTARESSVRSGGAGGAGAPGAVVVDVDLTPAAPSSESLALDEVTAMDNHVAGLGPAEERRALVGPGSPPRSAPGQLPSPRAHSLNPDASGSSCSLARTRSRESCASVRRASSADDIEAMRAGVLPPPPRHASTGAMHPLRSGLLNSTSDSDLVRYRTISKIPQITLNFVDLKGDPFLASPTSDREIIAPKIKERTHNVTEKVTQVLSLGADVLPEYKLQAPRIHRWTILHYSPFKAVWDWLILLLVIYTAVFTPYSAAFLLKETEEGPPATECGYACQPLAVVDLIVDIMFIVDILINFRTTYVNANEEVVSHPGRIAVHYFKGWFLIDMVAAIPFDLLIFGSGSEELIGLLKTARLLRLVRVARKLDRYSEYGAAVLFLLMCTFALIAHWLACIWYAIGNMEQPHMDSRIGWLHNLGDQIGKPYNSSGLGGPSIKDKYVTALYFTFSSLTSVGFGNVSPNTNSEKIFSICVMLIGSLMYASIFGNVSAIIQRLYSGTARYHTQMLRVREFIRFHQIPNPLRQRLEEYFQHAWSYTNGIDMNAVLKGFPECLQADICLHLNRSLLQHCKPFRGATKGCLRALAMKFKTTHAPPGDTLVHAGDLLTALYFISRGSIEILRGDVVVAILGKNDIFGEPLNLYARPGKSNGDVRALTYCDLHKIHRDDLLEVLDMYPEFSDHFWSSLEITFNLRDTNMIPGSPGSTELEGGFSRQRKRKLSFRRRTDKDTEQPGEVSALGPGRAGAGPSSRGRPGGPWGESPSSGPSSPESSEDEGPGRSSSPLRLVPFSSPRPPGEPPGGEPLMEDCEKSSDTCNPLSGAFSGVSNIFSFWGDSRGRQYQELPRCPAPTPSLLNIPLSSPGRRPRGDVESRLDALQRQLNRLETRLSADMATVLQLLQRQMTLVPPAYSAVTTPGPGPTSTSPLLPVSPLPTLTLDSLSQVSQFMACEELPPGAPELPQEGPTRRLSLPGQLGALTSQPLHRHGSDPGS
Cytochrome P450 2C9 (Homo sapiens), sequence (P11712 whole entry, looked up): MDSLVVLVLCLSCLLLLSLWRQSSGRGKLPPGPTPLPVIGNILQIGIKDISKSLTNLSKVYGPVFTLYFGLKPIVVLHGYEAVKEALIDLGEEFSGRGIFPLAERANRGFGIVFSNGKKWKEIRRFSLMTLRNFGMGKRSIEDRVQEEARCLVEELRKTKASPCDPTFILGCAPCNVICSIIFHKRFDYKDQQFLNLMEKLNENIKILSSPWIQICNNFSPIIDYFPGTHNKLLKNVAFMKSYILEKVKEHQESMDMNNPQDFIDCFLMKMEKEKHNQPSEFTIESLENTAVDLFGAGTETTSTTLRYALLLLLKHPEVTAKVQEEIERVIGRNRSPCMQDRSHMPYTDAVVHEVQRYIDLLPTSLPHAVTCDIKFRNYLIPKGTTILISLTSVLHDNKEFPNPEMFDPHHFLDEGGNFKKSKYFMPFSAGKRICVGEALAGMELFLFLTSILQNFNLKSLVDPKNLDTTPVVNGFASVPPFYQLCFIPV
Cytochrome P450 2C19 (Homo sapiens), sequence (P33261 whole entry, looked up): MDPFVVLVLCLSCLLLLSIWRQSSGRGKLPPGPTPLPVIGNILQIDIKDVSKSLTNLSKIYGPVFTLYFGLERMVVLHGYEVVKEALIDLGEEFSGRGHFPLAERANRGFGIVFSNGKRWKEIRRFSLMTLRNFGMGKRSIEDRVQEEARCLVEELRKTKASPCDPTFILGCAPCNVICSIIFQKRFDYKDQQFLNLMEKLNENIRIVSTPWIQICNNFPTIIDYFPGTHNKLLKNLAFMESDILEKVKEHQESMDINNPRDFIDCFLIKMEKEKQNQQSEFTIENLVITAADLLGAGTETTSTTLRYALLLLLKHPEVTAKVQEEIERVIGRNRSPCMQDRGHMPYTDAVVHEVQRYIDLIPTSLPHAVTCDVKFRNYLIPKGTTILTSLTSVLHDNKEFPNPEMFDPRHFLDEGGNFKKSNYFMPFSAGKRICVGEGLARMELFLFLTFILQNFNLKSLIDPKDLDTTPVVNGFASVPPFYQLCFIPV
Nuclear receptor subfamily 1 group I member 2 (Rattus norvegicus), sequence (Q9R1A7 whole entry, looked up): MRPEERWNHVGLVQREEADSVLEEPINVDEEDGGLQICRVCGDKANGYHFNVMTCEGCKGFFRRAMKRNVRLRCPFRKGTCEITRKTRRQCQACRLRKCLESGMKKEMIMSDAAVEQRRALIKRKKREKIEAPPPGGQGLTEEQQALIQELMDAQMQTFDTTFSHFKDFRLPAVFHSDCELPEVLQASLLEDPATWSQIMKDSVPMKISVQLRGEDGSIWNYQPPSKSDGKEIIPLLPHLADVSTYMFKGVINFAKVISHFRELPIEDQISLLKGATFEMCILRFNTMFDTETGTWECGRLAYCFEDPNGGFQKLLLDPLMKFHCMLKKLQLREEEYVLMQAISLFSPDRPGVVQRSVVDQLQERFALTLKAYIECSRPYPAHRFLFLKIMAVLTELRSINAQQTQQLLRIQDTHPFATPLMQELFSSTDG
Cytochrome P450 1A2 (Homo sapiens), sequence (P05177 whole entry, looked up): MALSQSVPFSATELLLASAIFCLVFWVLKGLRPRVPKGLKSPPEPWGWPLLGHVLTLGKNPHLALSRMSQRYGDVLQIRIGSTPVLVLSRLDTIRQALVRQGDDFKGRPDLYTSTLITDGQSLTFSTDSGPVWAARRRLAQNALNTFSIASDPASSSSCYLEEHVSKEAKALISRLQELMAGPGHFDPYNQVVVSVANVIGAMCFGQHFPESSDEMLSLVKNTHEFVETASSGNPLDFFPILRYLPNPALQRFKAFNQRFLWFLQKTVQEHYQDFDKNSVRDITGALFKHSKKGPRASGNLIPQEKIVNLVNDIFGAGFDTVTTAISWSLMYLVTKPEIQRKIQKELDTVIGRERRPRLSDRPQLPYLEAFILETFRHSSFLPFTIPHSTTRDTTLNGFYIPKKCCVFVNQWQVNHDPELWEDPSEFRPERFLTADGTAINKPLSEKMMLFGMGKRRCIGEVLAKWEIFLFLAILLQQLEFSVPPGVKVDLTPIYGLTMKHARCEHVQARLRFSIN
Cytochrome P450 2D6 (Homo sapiens), sequence (P10635 whole entry, looked up): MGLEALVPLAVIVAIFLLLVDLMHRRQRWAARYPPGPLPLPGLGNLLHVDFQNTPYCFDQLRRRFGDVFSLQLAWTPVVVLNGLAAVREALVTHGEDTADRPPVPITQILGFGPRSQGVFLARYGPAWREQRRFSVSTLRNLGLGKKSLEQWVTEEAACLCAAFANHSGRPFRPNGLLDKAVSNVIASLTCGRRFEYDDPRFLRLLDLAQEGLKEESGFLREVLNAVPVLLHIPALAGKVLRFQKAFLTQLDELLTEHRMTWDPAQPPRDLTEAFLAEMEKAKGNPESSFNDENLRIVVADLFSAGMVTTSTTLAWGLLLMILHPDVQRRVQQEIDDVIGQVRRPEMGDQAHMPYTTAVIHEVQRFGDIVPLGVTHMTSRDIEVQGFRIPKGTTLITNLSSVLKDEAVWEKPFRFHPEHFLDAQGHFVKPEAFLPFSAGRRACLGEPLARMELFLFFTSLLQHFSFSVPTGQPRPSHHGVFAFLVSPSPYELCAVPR

Cc1cc2c(cc1S(N)(=O)=O)S(=O)(=O)CCC2
inactive: Potency [1] | Potency [2] | outcome [3] | Potency [4] | Potency [5] | max activation [6] -2.16% | Potency [7] | Potency [8] | Potency [9] | Potency [10] | Potency [11] | Potency [12] | Potency [13] | Potency [14]

CCO/C([O-])=N/c1c[n+](N2CCOCC2)no1
inactive: Potency [1] | Potency [2] | outcome [3] | Potency [4] | Potency [5] | max activation [6] 0.703% | Potency [7] | Potency [8] | Potency [9] | Potency [10] | Potency [11] | Potency [12] | Potency [13] | Potency [14]

CCOC(=O)c1cccc(N)c1
active: Potency [12] 5.75 µM
inactive: Potency [1] | Potency [2] | outcome [3] | Potency [4] | Potency [5] | Potency [7] | Potency [9] | Potency [10] | Potency [11] | Potency [13] | Potency [14]

C[C@](N)(Cc1ccc(O)cc1)C(=O)O
inactive: caspase activation [1] -1.17% [at 8.39 µM] | activity change, negative = cytotoxicity [2] -0.609% [at 8.39 µM] | caspase-3/7 activation [3] 0.841% [at 8.39 µM] | activity change, negative = cytotoxicity [4] -1.6% [at 8.39 µM] | activation [5] -9.59% [at 8.39 µM] | max activation [6] 0.627% | Potency [7] | Potency [8] | activity change, negative = inhibition [9] -0.539% [at 10.5 µM] | activity change, negative = inhibition [10] -21.1% [at 10.5 µM] | activity change, negative = inhibition [12] 0.454% [at 10.5 µM] | activity change, negative = inhibition [13] 1.07% [at 6.97 µM] | activity change, negative = inhibition [14] -20.3% [at 10.5 µM]

OC(CCN1CCCCC1)(c1ccccc1)C1CC2C=CC1C2 (stereo not drawn)
active: Potency [5] 10.6 µM | Potency [7] 28.2 µM | Potency [9] 0.776 µM
inactive: Potency [1] | Potency [2] | outcome [3] | Potency [4] | max activation [6] -2.76% | Potency [11] | Potency [12]

CN1CCN(c2cc3c(cc2F)c(=O)c(C(=O)O)cn3-c2ccc(F)cc2)CC1
inactive: Potency [1] | Potency [2] | outcome [3] | Potency [4] | Potency [5] | max activation [6] -3.97% | Potency [7] | Potency [8] | Potency [9] | Potency [10] | Potency [11] | Potency [12] | Potency [13] | Potency [14]

c1ccc([C@H]2CN3CCSC3=N2)cc1
inactive: Potency [1] | Potency [2] | outcome [3] | Potency [4] | Potency [5] | max activation [6] -1.7% | Potency [7] | Potency [8] | Potency [10] | Potency [11] | Potency [13] | Potency [14]

Cc1cccn2c(=O)c(-c3nnn[nH]3)cnc12
inactive: caspase activation [1] -1.09% [at 19 µM] | Potency [2] | caspase-3/7 activation [3] -1.17% [at 19 µM] | activity change, negative = cytotoxicity [4] -1.23% [at 19 µM] | activation [5] -6.8% [at 19 µM] | max activation [6] -7.7% | Potency [7] | Potency [8] | Potency [10] | activity change, negative = inhibition [11] -1.3% [at 23.6 µM] | activity change, negative = inhibition [13] 0.271% [at 15.8 µM] | activity change, negative = inhibition [14] 2.55% [at 23.6 µM]

CCOC(=O)[C@H](CCc1ccccc1)N[C@@H](C)C(=O)N1[C@H](C(=O)O)C[C@@H]2CCC[C@@H]21
inactive: Potency [1] | Potency [2] | outcome [3] | Potency [4] | Potency [5] | max activation [6] -3.39% | Potency [8] | Potency [9] | Potency [10] | Potency [11] | Potency [12] | Potency [13]

CN(C)CCCNCCCN(C)C
active: Potency [9] 20 µM
inactive: Potency [1] | Potency [2] | outcome [3] | Potency [4] | Potency [5] | Potency [10] | Potency [11] | Potency [12] | Potency [13]

CC(C)(c1ccc(O)cc1)c1ccc(O)cc1
inactive and 64.4 µM (active): Potency [9]
inactive and 57.4 µM (active): Potency [12]
inactive: Potency [1] | outcome [3] | Potency [4] | Potency [10] | Potency [13]
active: Potency [2] 69.8 µM | Potency [5] 24.1 µM and 9.86 µM | Potency [11] 35.2 µM and 28.8 µM

COC(=O)C1=C(C)NC(C)=C(C(=O)OC)C1c1ccccc1[N+](=O)[O-]
30.7 µM (active) and inactive: Potency [4]
active: Potency [2] 48.6 µM and 26.6 µM
inactive: Potency [1] | outcome [3]

O=C(O)Cc1ccc(CCNS(=O)(=O)c2ccc(Cl)cc2)cc1
inactive: Potency [1] | Potency [2] | outcome [3] | Potency [4] | Potency [5] | max activation [6] -10% | Potency [7] | Potency [8] | Potency [9] | Potency [10] | Potency [12] | Potency [13] | Potency [14]

CC(C[N+](C)(C)C)OC(N)=O (stereo not drawn)
inactive: Potency [1] | Potency [2] | outcome [3] | Potency [4] | Potency [5] | max activation [6] 0.875% | Potency [7] | Potency [8] | Potency [9] | Potency [10] | Potency [11] | Potency [13] | Potency [14]

N[C@@H](C(=O)N[C@@H]1C(=O)N2C(C(=O)O)=C(Cl)CS[C@H]12)c1ccccc1
inactive: caspase activation [1] 0.709% [at 8.39 µM] | activity change, negative = cytotoxicity [2] 1.61% [at 8.39 µM] | caspase-3/7 activation [3] -1.31% [at 8.39 µM] | activity change, negative = cytotoxicity [4] 4.06% [at 8.39 µM] | activation [5] -7.63% [at 8.39 µM] | max activation [6] -2.39% | Potency [7] | Potency [8] | activity change, negative = inhibition [9] -15.8% [at 10.5 µM] | activity change, negative = inhibition [10] 33.2% [at 10.5 µM] | activity change, negative = inhibition [11] -2.01% [at 10.5 µM] | activity change, negative = inhibition [12] 7.47% [at 10.5 µM] | activity change, negative = inhibition [13] -6.12% [at 6.97 µM] | activity change, negative = inhibition [14] -15.7% [at 10.5 µM]

O=C(CCCN1CCN(c2ccccn2)CC1)c1ccc(F)cc1
inactive: Potency [1] | Potency [2] | outcome [3] | Potency [4] | max activation [6] 0.0374% | Potency [12] | Potency [14]
active: Potency [5] 6.68 µM | Potency [7] 12.6 µM | Potency [8] 10 µM | Potency [9] 11 µM | Potency [10] 34.7 µM | Potency [11] 7.76 µM | Potency [13] 6.74 µM

COC(=O)CC(C)=O
inactive: Potency [1] | Potency [2] | outcome [3] | Potency [4] | Potency [5] | Potency [9] | Potency [10] | Potency [11] | Potency [12] | Potency [13] | Potency [14]

CCC(=O)OC(C)c1ccccc1 (stereo not drawn)
inactive: Potency [1] | Potency [2] | outcome [3] | Potency [4] | Potency [5] | Potency [9] | Potency [10] | Potency [11] | Potency [12] | Potency [13] | Potency [14]
